# In the supplement of paper PMC6555819:
# System: PPARg DBDmut IVT, anti-PPARg (DBD mutation: PPARg1 K132A/R137A, NR concentration 270 nM)
# Assay: PBM binding z-score (relative to random genomic background probes); higher = stronger binding; sequences stand for … in GC…GCGATTGACAGCGTAGAATGAAGG
# In short: (§1)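 Binding buffer was PBS pH 7.4 with 2% milk, 0.02% Triton X-100, 1 mM DTT, 0.2 mg/mL BSA and 0.4 mg/ml salmon testes DNA. In it, ligand-free nuclear receptor dimers were incubated 1 h on custom Agilent 4×180K protein-binding microarrays carrying double-stranded probes. Antibodies against each partner (one per run) detected binding, and z-scores were calculated against random background probes after regression normalization of scanned fluorescence.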
row,Sequence,PBM binding z-score
1,TCTTGTAGATCAAGCAGGCTAAGAAAGCCTGAGT,1.11
2,ACTAGCAGACCAAGGGTCACTCAAGATTAGTCCG,-0.38
3,GCGACTGGGGCAAAGCCGGTTACCATAAGGTTGG,-1.49
4,ATATGTAGGGTATCGGGTCATTCAGTTTGCGCAT,2.33
5,CGTCCAAGGTTATAGGAGGTCAGTGAAGACAGAT,0.256
6,ACTATTAGTTGAGACGAAGGCAACCGATAGGTTG,0.396
7,CCGACTGGGGCAGAAGGTTACCATAAGCCAGCCC,-1.69
8,TCATATAGCTAAACAGGTGAAAGTCCGTAAGTTA,0.119
9,CGAACTAGGTCGGAACAGGACAGTGAAGGATGAT,-0.428
10,TAGCCTAGGTCATTGGGCCAGTATCGTACGCATC,-0.521
11,TCTCGGAGGACACGAAGGGCAGAGCTTTCCAGAG,-0.906
12,TCTGCTAGGTCAGTTGGTCAGTTAACGAGCTGCC,0.61
13,ACTAGCAGGCCAAGGGTCACTTAAGATTAGTCCG,-0.252
14,CCTCGGGGGACAGAAGGTCAGAGCTGTCCGCTTT,-0.683
15,GCTCGGATGACAAGGTCAGAGCTTTGTCCGTAGA,-1.25
16,CCTACTGGGCCACCAGGTCATTGATATCAACGTT,-0.298
17,TGAATGAGGTTAAAGAACAGGGAACGTGGCGTCG,0.463
18,GCGACTGGGGCATCAGCAGGTTACGATAACTTAA,-0.712
19,TAGCCTAGGTCATTCAGGAGCCAGTATAGAAAGC,0.0429
20,ACTGACAGGTGAGTGAAGGTAACTCAGCTGGACG,-0.257

row,Sequence,PBM binding z-score
1,AATACAGGGTCATCGTAGGCCAGAGGACGCACAG,0.83
2,CGAACTGGGTCATTGACAGGACAGTGAATAGTAA,1.35
3,GCTTACGAGTCAAAGGTTATAGCATGAATAGAAT,-0.155
4,CCTAGTTGGTCCGGAGGTCACACACCGGATATGA,0.613
5,TAGCCTAGGTCATGCAGGCCAGTATAGTGTCGGC,0.0782
6,TAGCATAGGTCATGGGCCAGTATACCACGCGAAC,0.0731
7,TCATACAGGTAAAAGGTGAAAGTCGGTGTGGTAA,1.18
8,TCAAGCAGGCCAGAGGGTCACTCAAGAGGTACGG,-1.55
9,CTACCAAGGTGAACAAGGTCGTCGATTACTATTC,-0.426
10,TCTGCTAGGTCAACGAGGGTCAGCTAATCTGCTA,-0.307
11,TCTTGTGGATCAGCAGGTTAAGAAAGCTGGCCAA,0.165
12,CCTACTGGACCATTCAGAGGTCATTGATCATATG,0.13
13,ATCGAAAGATCGACGAGGTGAGTATACACCGTTT,0.447
14,CCAGACAGGTGAGAAGGTAAGTCAGCCTCGATTA,-0.901
15,GTGACTGGGGCAAAGCAGGTTACCATAAGGTTGG,0.645
16,GCTAGCAGGCCATTTGGGTCACTGAATGACGGGC,-0.738
17,TCATATAGGTAAATGCTAGGTAAAAGTCCGATCT,0.766
18,ACAGACAGGTGATGAAGGGAACTCAGGCTATCAT,-0.0521
19,GCTAGTTGGTCAGTAAAAGGTCACACCCCGGTCG,-0.291
20,ACTATTTGTTGACTTAGGGCAACCGATACGACGC,1.78

# System: PPARg homodimer (NR concentration 180 nM)
# Assay: as above
# In short: as §1
row,Sequence,PBM binding z-score
1,TCTTGTAGATCAAGCAGGCTAAGAAAGCCTGAGT,-0.6
2,ACTAGCAGACCAAGGGTCACTCAAGATTAGTCCG,1.55
3,GCGACTGGGGCAAAGCCGGTTACCATAAGGTTGG,-0.424
4,ATATGTAGGGTATCGGGTCATTCAGTTTGCGCAT,2.08
5,CGTCCAAGGTTATAGGAGGTCAGTGAAGACAGAT,3.21
6,ACTATTAGTTGAGACGAAGGCAACCGATAGGTTG,0.149
7,CCGACTGGGGCAGAAGGTTACCATAAGCCAGCCC,0.826
8,TCATATAGCTAAACAGGTGAAAGTCCGTAAGTTA,0.0802
9,CGAACTAGGTCGGAACAGGACAGTGAAGGATGAT,-0.2
10,TAGCCTAGGTCATTGGGCCAGTATCGTACGCATC,1.11
11,TCTCGGAGGACACGAAGGGCAGAGCTTTCCAGAG,-0.399
12,TCTGCTAGGTCAGTTGGTCAGTTAACGAGCTGCC,0.428
13,ACTAGCAGGCCAAGGGTCACTTAAGATTAGTCCG,2.04
14,CCTCGGGGGACAGAAGGTCAGAGCTGTCCGCTTT,1.59
15,GCTCGGATGACAAGGTCAGAGCTTTGTCCGTAGA,0.624
16,CCTACTGGGCCACCAGGTCATTGATATCAACGTT,1.02
17,TGAATGAGGTTAAAGAACAGGGAACGTGGCGTCG,0.725
18,GCGACTGGGGCATCAGCAGGTTACGATAACTTAA,0.335
19,TAGCCTAGGTCATTCAGGAGCCAGTATAGAAAGC,0.878
20,ACTGACAGGTGAGTGAAGGTAACTCAGCTGGACG,-0.647

row,Sequence,PBM binding z-score
1,AATACAGGGTCATCGTAGGCCAGAGGACGCACAG,2
2,CGAACTGGGTCATTGACAGGACAGTGAATAGTAA,0.71
3,GCTTACGAGTCAAAGGTTATAGCATGAATAGAAT,0.792
4,CCTAGTTGGTCCGGAGGTCACACACCGGATATGA,2.74
5,TAGCCTAGGTCATGCAGGCCAGTATAGTGTCGGC,1.52
6,TAGCATAGGTCATGGGCCAGTATACCACGCGAAC,2.07
7,TCATACAGGTAAAAGGTGAAAGTCGGTGTGGTAA,1.6
8,TCAAGCAGGCCAGAGGGTCACTCAAGAGGTACGG,0.379
9,CTACCAAGGTGAACAAGGTCGTCGATTACTATTC,1.09
10,TCTGCTAGGTCAACGAGGGTCAGCTAATCTGCTA,2.15
11,TCTTGTGGATCAGCAGGTTAAGAAAGCTGGCCAA,0.237
12,CCTACTGGACCATTCAGAGGTCATTGATCATATG,3.36
13,ATCGAAAGATCGACGAGGTGAGTATACACCGTTT,-0.719
14,CCAGACAGGTGAGAAGGTAAGTCAGCCTCGATTA,0.826
15,GTGACTGGGGCAAAGCAGGTTACCATAAGGTTGG,0.994
16,GCTAGCAGGCCATTTGGGTCACTGAATGACGGGC,-0.224
17,TCATATAGGTAAATGCTAGGTAAAAGTCCGATCT,0.885
18,ACAGACAGGTGATGAAGGGAACTCAGGCTATCAT,0.0738
19,GCTAGTTGGTCAGTAAAAGGTCACACCCCGGTCG,3.31
20,ACTATTTGTTGACTTAGGGCAACCGATACGACGC,0.884
